Results filed as inconclusive are left out. Calls of active or inactive are those of the source. The call rests on the fitted dose curve.
target: Vitamin D3 receptor (Homo sapiens) (UniProt P11473); assay: qHTS assay for small molecule agonists of vitamin D receptor signaling (AID 588543); conditions: HEK293T VDR-UAS-bla, beta-lactamase ratio, 16 h; series mostly up to 76.8 µM
Text: NIH Chemical Genomics Center [NCGC]
U.S. Environmental Protection Agency [EPA]
National Institutes of Environmental Health Sciences [NIEHS]
National Toxicology Program [NTP]
The Vitamin D receptor (VDR) is a member of nuclear hormone receptor superfamily and it plays a critical role in calcium homeostasis and bone metabolism. It plays a role in inducing cell differentiation, inhibiting cell growth and in thrombogenicity. So, VDR that mediates these effects represents a pharmacological target in prevention and treatment of hyperproliferative malignancies, such as cancer and psoriasis, cardiovascular, immunological, inflammatory and renal diseases etc.
NCGC Assay Protocol Summary
Using a beta-lactamase reporter-gene under control of Vitamin D receptor (VDR) response element, a cell-based assay [GeneBLAzer (VDR -UAS-bla assay developed by Invitrogen] was used to measure VDR ligands signaling. GeneBLAzer VDR -UAS-bla HEK293T cells were used with assay medium containing 2% charcoal-stripped FBS. The assay was performed in clear bottom black Greiner 1536-well plates. 1-alpha,25-Dihydroxy vitaminD3 was used as a positive control in the screen. Library compounds were measured for their ability to stimulate the reporter gene activity. Compounds were screened in a titration series in 1536-well format. The fluorescence intensity (405 nm excitation, 460/530 nm emission) was measured using an EnVision plate reader. Data was normalized relative to 1-alpha,25-Dihydroxy vitaminD3 control (50 nM, 100%) and DMSO only wells (basal, 0%). Concentration-response titration points for each compound were fitted to the Hill equation yielding concentrations of half-maximal stimulation (EC50) and maximal response (efficacy) values.
qHTS protocol for VDR beta-lactamase assay in agonist mode
[Step] [Parameter] [Value] [Description]
1. Reagent; 6 uL; 2000 cells/well
2. Incubation; 37 C for 5 hrs
4. Controls (1-alpha,25-Dihydroxy vitaminD3); 23 nL,
- Final concentrations of 50 nM and 15 nM in two columns
5. Incubation; 37 C for 16 hrs
6. Detection reagent; 1 uL of CCF4-dye
7. Incubation; RT for 2 hrs
8. Detection; Fluorescence; Envision plate reader

Vitamin D3 receptor (Homo sapiens), sequence (P11473 whole entry, looked up): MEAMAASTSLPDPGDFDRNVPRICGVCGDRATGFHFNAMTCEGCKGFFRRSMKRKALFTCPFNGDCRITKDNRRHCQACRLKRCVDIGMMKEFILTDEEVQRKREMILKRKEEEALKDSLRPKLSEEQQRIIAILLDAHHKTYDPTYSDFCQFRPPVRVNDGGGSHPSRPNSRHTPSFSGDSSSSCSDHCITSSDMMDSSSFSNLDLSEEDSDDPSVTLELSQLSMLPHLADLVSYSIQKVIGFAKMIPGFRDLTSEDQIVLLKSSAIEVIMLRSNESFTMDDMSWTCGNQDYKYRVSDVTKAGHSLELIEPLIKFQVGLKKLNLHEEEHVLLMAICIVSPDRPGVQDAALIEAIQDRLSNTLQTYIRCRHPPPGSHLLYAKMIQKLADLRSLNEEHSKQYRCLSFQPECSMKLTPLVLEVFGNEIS

SMILES	outcome
S=P(N1CC1)(N1CC1)N1CC1	inactive
CC[C@H](C)C(=O)O[C@H]1C[C@@H](C)C=C2C=C[C@H](C)[C@H](CC[C@@H]3C[C@@H](O)CC(=O)O3)[C@H]21	inactive
CN(C)c1ccc(C(=C2C=CC(=[N+](C)C)C=C2)c2ccc(N(C)C)cc2)cc1	inactive
CCc1cc(C(N)=S)ccn1	inactive
CC(=O)CC(c1ccccc1)c1c(O)c2ccccc2oc1=O (centres undefined)	inactive
CC(=O)[C@H]1CC[C@H]2[C@@H]3CCC4=CC(=O)CC[C@]4(C)[C@H]3CC[C@]12C	inactive
COc1ccc2cc3[n+](cc2c1OC)CCc1cc2c(cc1-3)OCO2	inactive
C[C@]12C=CC(=O)C=C1CC[C@@H]1[C@@H]2C(=O)C[C@@]2(C)[C@H]1CC[C@]2(O)C(=O)CO	inactive
Cc1ccnc2c1NC(=O)c1cccnc1N2C1CC1	inactive
OC(Cn1cncn1)(Cn1cncn1)c1ccc(F)cc1F	inactive
NNC(=O)c1ccncc1	inactive
Cc1cc(NS(=O)(=O)c2ccc(N)cc2)no1	inactive
Cc1nnc(NS(=O)(=O)c2ccc(N)cc2)s1	inactive
N=C(N)c1ccc(OCCCCCOc2ccc(C(=N)N)cc2)cc1	inactive

From PubChem BioAssay (NCATS)
